Reference: ChEMBL document CHEMBL1961873, “Compounds: GSK PKIS; Assays: Nanosyn kinase panel” (2012)

Key:
[1] = biological target: Tyrosine-protein kinase SYK (Homo sapiens) (UniProt P43405); settings: at 1 µM
[2] = biological target: T1, Tyrosine-protein kinase Tec (Homo sapiens) (UniProt P42680); settings: at 0.1 µM
T1 sequence (whole entry): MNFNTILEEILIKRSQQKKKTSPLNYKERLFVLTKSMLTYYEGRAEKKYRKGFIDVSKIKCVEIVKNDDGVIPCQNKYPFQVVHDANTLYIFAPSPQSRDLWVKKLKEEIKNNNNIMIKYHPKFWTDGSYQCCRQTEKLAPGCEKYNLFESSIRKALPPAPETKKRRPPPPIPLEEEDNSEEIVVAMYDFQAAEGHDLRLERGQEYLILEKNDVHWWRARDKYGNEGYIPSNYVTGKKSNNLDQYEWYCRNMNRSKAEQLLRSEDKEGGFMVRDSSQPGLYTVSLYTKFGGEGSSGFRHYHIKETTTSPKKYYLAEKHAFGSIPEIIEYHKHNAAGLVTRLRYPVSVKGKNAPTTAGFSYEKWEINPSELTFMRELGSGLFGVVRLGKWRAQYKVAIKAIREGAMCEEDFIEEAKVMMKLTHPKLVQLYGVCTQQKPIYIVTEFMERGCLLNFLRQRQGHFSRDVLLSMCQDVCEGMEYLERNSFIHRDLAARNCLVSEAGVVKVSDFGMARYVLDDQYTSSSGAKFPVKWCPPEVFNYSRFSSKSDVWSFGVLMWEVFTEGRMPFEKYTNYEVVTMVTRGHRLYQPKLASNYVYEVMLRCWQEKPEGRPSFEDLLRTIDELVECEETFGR

[3] = biological target: T1, Tyrosine-protein kinase Tec (Homo sapiens); settings: at 1 µM
[4] = biological target: Angiopoietin-1 receptor (Homo sapiens) (UniProt Q02763); settings: at 0.1 µM
Angiopoietin-1 receptor (Homo sapiens), sequence (Q02763 whole entry): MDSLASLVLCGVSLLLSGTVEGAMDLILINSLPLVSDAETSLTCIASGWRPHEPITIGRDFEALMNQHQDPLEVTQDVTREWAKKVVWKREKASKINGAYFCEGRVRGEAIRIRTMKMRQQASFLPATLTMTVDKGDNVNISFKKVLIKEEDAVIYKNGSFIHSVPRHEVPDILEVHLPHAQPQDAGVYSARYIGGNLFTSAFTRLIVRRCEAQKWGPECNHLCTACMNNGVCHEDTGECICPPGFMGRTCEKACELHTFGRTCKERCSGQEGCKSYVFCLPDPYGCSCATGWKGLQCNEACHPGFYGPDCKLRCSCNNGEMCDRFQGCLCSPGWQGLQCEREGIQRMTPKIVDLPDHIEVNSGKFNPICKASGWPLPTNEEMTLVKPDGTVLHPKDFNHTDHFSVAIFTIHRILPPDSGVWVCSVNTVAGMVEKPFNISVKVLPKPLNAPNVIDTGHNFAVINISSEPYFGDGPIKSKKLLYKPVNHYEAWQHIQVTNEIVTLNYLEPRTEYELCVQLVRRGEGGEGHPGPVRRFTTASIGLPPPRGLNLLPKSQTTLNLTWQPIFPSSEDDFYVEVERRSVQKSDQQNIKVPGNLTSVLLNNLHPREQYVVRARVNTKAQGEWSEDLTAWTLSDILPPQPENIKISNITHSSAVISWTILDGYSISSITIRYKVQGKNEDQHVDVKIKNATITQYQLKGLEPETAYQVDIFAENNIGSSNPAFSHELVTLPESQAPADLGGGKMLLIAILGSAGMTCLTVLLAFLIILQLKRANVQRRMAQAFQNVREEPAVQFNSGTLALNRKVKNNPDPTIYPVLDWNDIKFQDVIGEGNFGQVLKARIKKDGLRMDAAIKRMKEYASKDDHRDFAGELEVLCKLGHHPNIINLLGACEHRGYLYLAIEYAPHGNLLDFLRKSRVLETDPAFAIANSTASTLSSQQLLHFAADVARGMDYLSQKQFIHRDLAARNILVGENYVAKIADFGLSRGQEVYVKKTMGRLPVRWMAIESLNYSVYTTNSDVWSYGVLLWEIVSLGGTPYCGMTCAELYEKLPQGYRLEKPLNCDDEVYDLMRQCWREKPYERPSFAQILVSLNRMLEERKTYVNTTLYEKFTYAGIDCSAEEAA

[5] = biological target: Angiopoietin-1 receptor (Homo sapiens) (UniProt Q02763); settings: at 1 µM
[6] = biological target: T2, Non-receptor tyrosine-protein kinase TNK1 (Homo sapiens) (UniProt Q13470); settings: at 0.1 µM
T2 sequence (whole entry): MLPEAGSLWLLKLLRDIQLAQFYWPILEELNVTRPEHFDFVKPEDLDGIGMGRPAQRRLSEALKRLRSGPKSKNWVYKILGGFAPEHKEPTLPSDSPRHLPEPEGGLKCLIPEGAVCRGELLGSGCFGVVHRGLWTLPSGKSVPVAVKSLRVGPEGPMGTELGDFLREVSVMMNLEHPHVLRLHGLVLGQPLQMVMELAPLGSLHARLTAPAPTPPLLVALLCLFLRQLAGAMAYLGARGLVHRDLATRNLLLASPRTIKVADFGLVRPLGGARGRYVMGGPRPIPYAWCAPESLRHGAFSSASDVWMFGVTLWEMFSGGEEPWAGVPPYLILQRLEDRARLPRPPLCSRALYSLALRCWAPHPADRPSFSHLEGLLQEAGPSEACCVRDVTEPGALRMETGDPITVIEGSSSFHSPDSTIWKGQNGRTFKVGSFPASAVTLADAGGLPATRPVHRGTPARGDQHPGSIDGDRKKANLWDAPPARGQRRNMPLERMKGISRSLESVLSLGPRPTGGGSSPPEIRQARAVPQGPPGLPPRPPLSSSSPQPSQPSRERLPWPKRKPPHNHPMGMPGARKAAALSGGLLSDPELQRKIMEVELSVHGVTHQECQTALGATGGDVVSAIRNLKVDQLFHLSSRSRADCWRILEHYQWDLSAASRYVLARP

[7] = biological target: T2, Non-receptor tyrosine-protein kinase TNK1 (Homo sapiens); settings: at 1 µM
[8] = biological target: Activated CDC42 kinase 1 (Homo sapiens) (UniProt Q07912); settings: at 0.1 µM
Activated CDC42 kinase 1 (Homo sapiens), sequence (Q07912 whole entry, looked up): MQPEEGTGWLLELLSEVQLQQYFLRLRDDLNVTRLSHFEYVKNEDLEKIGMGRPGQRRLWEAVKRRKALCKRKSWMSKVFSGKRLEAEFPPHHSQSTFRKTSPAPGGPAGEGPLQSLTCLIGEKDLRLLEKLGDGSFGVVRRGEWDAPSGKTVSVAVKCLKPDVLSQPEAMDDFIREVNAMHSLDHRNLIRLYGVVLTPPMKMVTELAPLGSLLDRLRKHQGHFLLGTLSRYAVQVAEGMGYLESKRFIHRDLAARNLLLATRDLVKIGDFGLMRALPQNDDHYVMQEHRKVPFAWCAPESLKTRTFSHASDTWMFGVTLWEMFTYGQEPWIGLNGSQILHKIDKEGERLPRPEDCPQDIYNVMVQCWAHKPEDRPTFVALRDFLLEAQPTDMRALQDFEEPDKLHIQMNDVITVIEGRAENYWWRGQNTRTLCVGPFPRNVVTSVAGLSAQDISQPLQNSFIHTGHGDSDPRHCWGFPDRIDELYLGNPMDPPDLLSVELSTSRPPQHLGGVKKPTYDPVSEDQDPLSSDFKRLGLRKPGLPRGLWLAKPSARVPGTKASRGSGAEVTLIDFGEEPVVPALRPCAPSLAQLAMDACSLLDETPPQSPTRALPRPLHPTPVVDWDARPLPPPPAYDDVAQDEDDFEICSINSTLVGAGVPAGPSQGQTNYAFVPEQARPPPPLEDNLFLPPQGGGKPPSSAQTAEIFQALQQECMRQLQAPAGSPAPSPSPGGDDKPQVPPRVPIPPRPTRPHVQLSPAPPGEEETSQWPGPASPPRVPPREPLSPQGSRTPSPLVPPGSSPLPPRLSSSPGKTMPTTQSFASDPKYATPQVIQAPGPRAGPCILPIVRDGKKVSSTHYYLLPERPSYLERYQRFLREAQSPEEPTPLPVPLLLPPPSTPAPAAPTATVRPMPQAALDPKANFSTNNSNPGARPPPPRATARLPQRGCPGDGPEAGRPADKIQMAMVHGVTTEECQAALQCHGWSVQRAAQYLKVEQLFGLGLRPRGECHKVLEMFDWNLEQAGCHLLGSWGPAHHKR

[9] = biological target: Activated CDC42 kinase 1 (Homo sapiens) (UniProt Q07912); settings: at 1 µM
[10] = biological target: High affinity nerve growth factor receptor (Homo sapiens) (UniProt P04629); settings: at 0.1 µM;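 further: each value is a mean of replicate percent inhibition readings against TRKA kinase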
High affinity nerve growth factor receptor (Homo sapiens), sequence (P04629 33-796 limits assumed): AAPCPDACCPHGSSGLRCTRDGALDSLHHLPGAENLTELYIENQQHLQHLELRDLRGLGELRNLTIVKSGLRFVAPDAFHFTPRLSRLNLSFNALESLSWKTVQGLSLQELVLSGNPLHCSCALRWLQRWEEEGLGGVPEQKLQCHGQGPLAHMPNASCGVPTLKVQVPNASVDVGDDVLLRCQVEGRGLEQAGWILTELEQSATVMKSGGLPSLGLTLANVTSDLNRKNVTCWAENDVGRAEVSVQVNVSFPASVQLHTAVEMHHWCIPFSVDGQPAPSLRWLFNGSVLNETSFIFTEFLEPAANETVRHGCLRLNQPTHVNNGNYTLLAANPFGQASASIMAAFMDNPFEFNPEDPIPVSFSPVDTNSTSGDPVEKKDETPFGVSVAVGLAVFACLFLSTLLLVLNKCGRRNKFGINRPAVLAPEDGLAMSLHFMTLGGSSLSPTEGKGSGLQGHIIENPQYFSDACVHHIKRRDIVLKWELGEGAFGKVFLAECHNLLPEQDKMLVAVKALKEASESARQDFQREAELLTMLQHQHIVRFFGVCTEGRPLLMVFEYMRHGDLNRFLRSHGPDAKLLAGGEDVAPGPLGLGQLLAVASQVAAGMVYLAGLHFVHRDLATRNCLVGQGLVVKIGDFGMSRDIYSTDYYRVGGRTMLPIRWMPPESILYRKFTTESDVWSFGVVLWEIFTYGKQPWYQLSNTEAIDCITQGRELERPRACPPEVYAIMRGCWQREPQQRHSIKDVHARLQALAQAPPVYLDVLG

## O=C(Nc1ccc(Oc2ccc3[nH]c(NC(=O)c4ccccc4)nc3c2)cc1)Nc1cc(C(F)(F)F)ccc1F
[1]
  inhibition: -0.11%
[2]
  inhibition: 4.86%
[3]
  inhibition: 8.67%
[4]
  inhibition: 9.81%
[5]
  inhibition: 60.5%
[6]
  inhibition: 4.53%
[7]
  inhibition: 40%
[8]
  inhibition: 0.59%
[9]
  inhibition: 4.59%
[10]
  inhibition: 5.99%

## COc1ccc(C2=C(N3CCc4ccccc43)C(=O)NC2=O)cc1
[1]
  inhibition: 2.15%
[2]
  inhibition: 5.51%
[3]
  inhibition: 6.81%
[4]
  inhibition: 2.29%
[5]
  inhibition: 3.07%
[6]
  inhibition: 4.3%
[7]
  inhibition: 13.9%
[8]
  inhibition: 1.51%
[9]
  inhibition: 2.14%
[10]
  inhibition: 5.01%

## CS(=O)(=O)CCNCc1ccc(-c2ccc3ncnc(Nc4ccc(OCc5ccccc5)c(Br)c4)c3c2)o1
[1]
  inhibition: -5.01%
[2]
  inhibition: -2.31%
[3]
  inhibition: 1.49%
[4]
  inhibition: 0.77%
[5]
  inhibition: 4.68%
[6]
  inhibition: 0.59%
[7]
  inhibition: 14.6%
[8]
  inhibition: -0.17%
[9]
  inhibition: 1.61%
[10]
  inhibition: 1.4%

## COc1cccc(-n2cnc3c(N/N=C/c4ccncc4)ncnc32)c1
[1]
  inhibition: -1.09%
[2]
  inhibition: -2.49%
[3]
  inhibition: 5.03%
[4]
  inhibition: -0.9%
[5]
  inhibition: 9.67%
[6]
  inhibition: 1.98%
[7]
  inhibition: 19.3%
[8]
  inhibition: 0.06%
[9]
  inhibition: 3.07%
[10]
  inhibition: -1.67%

## COc1ccc2cc(-c3c(-c4ccncc4)nc(-c4ccc(S(C)(=O)=O)cc4C)n3C)ccc2c1
[1]
  inhibition: 0.26%
[2]
  inhibition: 4.38%
[3]
  inhibition: 5.26%
[4]
  inhibition: 75%
[5]
  inhibition: 78.7%
[6]
  inhibition: 4.94%
[7]
  inhibition: 29.3%
[8]
  inhibition: 0.74%
[9]
  inhibition: 3.77%
[10]
  inhibition: 3.75%

## Fc1ccc(-c2ncn(C3CCNCC3)c2-c2ccnc(Oc3ccc4c(c3)OCO4)n2)cc1
[1]
  inhibition: -5.42%
[2]
  inhibition: 2.04%
[3]
  inhibition: 5.37%
[4]
  inhibition: 7.45%
[5]
  inhibition: 12.3%
[6]
  inhibition: 3.93%
[7]
  inhibition: 7.31%
[8]
  inhibition: 1.16%
[9]
  inhibition: 1.77%
[10]
  inhibition: 1.21%

## CCc1cccc(CC)c1/C=C/c1cncc(C(=O)NC)c1
[1]
  inhibition: -0.49%
[2]
  inhibition: 4.18%
[3]
  inhibition: 7.25%
[4]
  inhibition: 1.3%
[5]
  inhibition: 3.17%
[6]
  inhibition: 5.96%
[7]
  inhibition: 10.2%
[8]
  inhibition: 1.3%
[9]
  inhibition: 2.37%
[10]
  inhibition: 1.94%

## C[C@@H](Oc1cc(-n2cnc3ccc(OC4CCN(C)CC4)cc32)sc1C(N)=O)c1ccccc1Cl
[1]
  inhibition: 2.16%
[2]
  inhibition: 2.27%
[3]
  inhibition: 1.73%
[4]
  inhibition: 7.19%
[5]
  inhibition: 11.9%
[6]
  inhibition: 3.41%
[7]
  inhibition: 18.1%
[8]
  inhibition: -0.17%
[9]
  inhibition: 1.13%
[10]
  inhibition: 2.29%

## O=C(Nc1n[nH]c2nc(-c3ccc(O)cc3)c(Br)cc12)C1CC1
[1]
  inhibition: 0.18%
[2]
  inhibition: 6.51%
[3]
  inhibition: 14.4%
[4]
  inhibition: 5.98%
[5]
  inhibition: 26.2%
[6]
  inhibition: 4.45%
[7]
  inhibition: 20.4%
[8]
  inhibition: 1.69%
[9]
  inhibition: 3.9%
[10]
  inhibition: 4.06%

## CCS(=O)(=O)c1ccc(OC)c(Nc2ncc(-c3ccccc3Cl)o2)c1
[1]
  inhibition: 4.5%
[2]
  inhibition: 3.48%
[3]
  inhibition: 5.03%
[4]
  inhibition: 0.48%
[5]
  inhibition: 7.52%
[6]
  inhibition: 16.9%
[7]
  inhibition: 67.2%
[8]
  inhibition: 1.07%
[9]
  inhibition: 3.27%
[10]
  inhibition: 2.9%

## Fc1ccc(-c2ncn(C3CCNCC3)c2-c2ccnc(Oc3ccc(Oc4ccccc4)cc3)n2)cc1
[1]
  inhibition: 3.37%
[2]
  inhibition: 7.61%
[3]
  inhibition: 3.11%
[4]
  inhibition: 3.79%
[5]
  inhibition: 4.32%
[6]
  inhibition: 2.72%
[7]
  inhibition: 0.92%
[8]
  inhibition: 0.73%
[9]
  inhibition: 1.8%
[10]
  inhibition: 3.4%

## Fc1ccc(-c2c(-c3ccncc3)nc3n2CCS3)cc1
[1]
  inhibition: 1.49%
[2]
  inhibition: -1.67%
[3]
  inhibition: -0.75%
[4]
  inhibition: 2.27%
[5]
  inhibition: 4.78%
[6]
  inhibition: 0.74%
[7]
  inhibition: 2.59%
[8]
  inhibition: 0.57%
[9]
  inhibition: 1.01%
[10]
  inhibition: 3.03%

## COc1cc(Nc2ncc3c(C)nc(-c4cccc(C(F)(F)F)c4)n3n2)cc(OC)c1OC
[1]
  inhibition: -2.22%
[2]
  inhibition: 3.55%
[3]
  inhibition: 16.9%
[4]
  inhibition: 2.15%
[5]
  inhibition: 6.29%
[6]
  inhibition: 15.2%
[7]
  inhibition: 48.8%
[8]
  inhibition: 0.75%
[9]
  inhibition: 3.69%
[10]
  inhibition: 2.69%

## Cc1ccc(NC(=O)c2ccoc2)cc1-c1ccc(C(=O)NCC2CC2)cc1
[1]
  inhibition: -2.99%
[2]
  inhibition: 0.28%
[3]
  inhibition: 3.18%
[4]
  inhibition: 1.56%
[5]
  inhibition: 3.38%
[6]
  inhibition: 0.21%
[7]
  inhibition: 5.38%
[8]
  inhibition: 0.62%
[9]
  inhibition: 0.64%
[10]
  inhibition: 2.04%

## c1ccc(-c2n[nH]cc2-c2ccnc(-c3ccc(OCCN4CCOCC4)cc3)c2)nc1
[1]
  inhibition: -0.16%
[2]
  inhibition: 3.84%
[3]
  inhibition: 4.59%
[4]
  inhibition: 4.66%
[5]
  inhibition: 7.13%
[6]
  inhibition: 0.24%
[7]
  inhibition: -5.31%
[8]
  inhibition: 5.48%
[9]
  inhibition: 5.14%
[10]
  inhibition: -3.86%

## COC(=O)Nc1nc2ccc(Sc3ccc(NC(=O)Nc4cc(C(F)(F)F)ccc4F)cc3)cc2[nH]1
[1]
  inhibition: -0.54%
[2]
  inhibition: 3.34%
[3]
  inhibition: 5.46%
[4]
  inhibition: 21.1%
[5]
  inhibition: 70.7%
[6]
  inhibition: 2.15%
[7]
  inhibition: 25.3%
[8]
  inhibition: 0.06%
[9]
  inhibition: 1.64%
[10]
  inhibition: 62.7%

## CN(c1ccc(NC(=O)Nc2c(Cl)cccc2Cl)cc1)c1ccnc(Nc2cccc(CS(C)(=O)=O)c2)n1
[1]
  inhibition: -9.25%
[2]
  inhibition: 10.1%
[3]
  inhibition: 21.4%
[4]
  inhibition: 64.2%
[5]
  inhibition: 72.1%
[6]
  inhibition: 59.8%
[7]
  inhibition: 84.1%
[8]
  inhibition: 1.13%
[9]
  inhibition: 4.21%
[10]
  inhibition: 49.7%
